Assay results reported in PMC10668032, “Altered binding affinity of SIX1-Q177R correlates with enhanced WNT5A and WNT pathway effector expression in Wilms tumor”.
Whole data set: some 33,000 sequences, median “e-score” near -0.05, cut for the highest 2% near 0.38. What follows is part of a selection rich in the highest values, with near analogues and random picks from the rest.

target: T1, SIX1-Q177R homeodomain (human, UniProt Q15475 108-198, Q177R); experiment: universal protein binding microarray; Universal all-10-mer PBM (8x60K, AMADID 030236), 300 nM GST-tagged protein, Alexa Fluor 488 anti-GST; buffer, salt, pH and temperature not stated (as in Berger); high values mean tight binding; conditions: protein: ivt; tags: N-terminal GST; dsDNA, one strand shown
T1 sequence: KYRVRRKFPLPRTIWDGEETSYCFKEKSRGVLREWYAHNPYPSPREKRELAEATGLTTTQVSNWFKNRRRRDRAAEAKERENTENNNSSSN
Procedure, shortened: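 Homeodomains carrying a GST tag were produced by in vitro transcription/translation, then quantified by anti-GST western blot against a recombinant GST standard curve. Duplicate applications at 300 nM final concentration were made to universal 'all 10-mer' protein binding microarrays in 8×60K format. The Universal PBM Analysis Suite was used to express binding as 8-mer E-scores.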

| Sequence | binding signal |
| --- | --- |
| ACCCCTGG | 0.163 ± 0.00865 E-score |
| CAGATACA | 0.313 ± 0.0113 E-score |
| CTGACACC | 0.4913 ± 0.00298 E-score |
| TACACTAA | 0.381 ± 0.0182 E-score |
| ACACATGC | 0.176 ± 0.0202 E-score |
| CGGGTGTC | 0.487 ± 0.00672 E-score |
| AACACGCC | 0.366 ± 0.013 E-score |
| CAGGGTAA | 0.21 ± 0.00942 E-score |
| AACTCCGG | 0.161 ± 0.0108 E-score |
| CACGCGAG | 0.27 ± 0.0228 E-score |
| GGAGTCAA | 0.2 ± 0.0177 E-score |
| CACAGGTG | 0.307 ± 0.0159 E-score |
| CCGTGCAC | 0.198 ± 0.0196 E-score |
| GTATCGGA | 0.2544 ± 0.00158 E-score |
| CCCAAACG | 0.169 ± 0.00462 E-score |
| AGTGGTGC | 0.2454 ± 0.00132 E-score |
| AACCGGTG | 0.299 ± 0.0429 E-score |
| ACACGGTA | 0.385 ± 0.0298 E-score |
| CACCGAAG | 0.283 ± 0.0113 E-score |
| CCCGAGTA | 0.167 ± 0.00344 E-score |
| GTGTTTCA | 0.357 ± 0.00873 E-score |
| AAGTGTTA | 0.393 ± 0.0449 E-score |
| GTATACAA | 0.155 ± 0.0122 E-score |
| GGTGCTCA | 0.25 ± 0.046 E-score |
| GAGTAACA | 0.24 ± 0.0048 E-score |

| Sequence | binding signal |
| --- | --- |
| GCGTGTAC | 0.4393 ± 0.000926 E-score |
| ACACCAGC | 0.4638 ± 0.00122 E-score |
| CTGTACAC | 0.41165 ± 0.000233 E-score |
| AGCGTGTA | 0.419 ± 0.0156 E-score |
| GTGCTCCA | 0.183 ± 0.0244 E-score |
| AAACACCA | 0.454 ± 0.0052 E-score |
| CCCGAAGG | 0.193 ± 0.0115 E-score |
| GTATCCCA | 0.252 ± 0.00467 E-score |
| CTGACGCC | 0.185 ± 0.012 E-score |
| AGTCAGTG | 0.207 ± 0.0189 E-score |
| GACACCTA | 0.463 ± 0.00697 E-score |
| AGTTGCAC | 0.208 ± 0.0144 E-score |
| ACCATCCA | 0.215 ± 0.0116 E-score |
| AAGTGTGT | 0.215 ± 0.00375 E-score |
| AATAGCAC | 0.202 ± 0.00634 E-score |
| CCACCCGA | 0.206 ± 0.00492 E-score |
| CACACTGG | 0.264 ± 0.0213 E-score |
| CGGGGGTA | 0.315 ± 0.029 E-score |
| CGAACGGA | 0.21 ± 0.0321 E-score |
| ATGTGTCG | 0.188 ± 0.0615 E-score |
| GCAGCACC | 0.219 ± 0.0401 E-score |
| ACACGCGC | 0.363 ± 0.0139 E-score |
| TATCGACA | 0.212 ± 0.0495 E-score |
| CACCTGAG | 0.183 ± 0.0139 E-score |
| GGGGTATA | 0.274 ± 0.0131 E-score |

| Sequence | binding signal |
| --- | --- |
| AGCAGGTG | 0.335 ± 0.0234 E-score |
| CGACACGA | 0.421 ± 0.0189 E-score |
| CCAAGCCC | 0.155 ± 0.0141 E-score |
| GGGGTAAA | 0.29 ± 0.0101 E-score |
| AGTGTAGA | 0.369 ± 0.0196 E-score |
| ACCTGCCT | 0.198 ± 0.0238 E-score |
| ACCTCACA | 0.244 ± 0.00679 E-score |
| AGGAGTAT | 0.168 ± 0.0487 E-score |
| AGGTGCGG | 0.187 ± 0.0153 E-score |
| TAACACTA | 0.384 ± 0.0373 E-score |
| ACTGGCAC | 0.152 ± 0.00487 E-score |
| GGAGTAAC | 0.157 ± 0.0575 E-score |
| ACTACTCC | 0.163 ± 0.045 E-score |
| GCCGACAC | 0.422 ± 0.0235 E-score |
| CACACCCG | 0.423 ± 0.0208 E-score |
| ACGTGTCA | 0.4123 ± 0.00349 E-score |
| CACCGTGC | 0.3272 ± 0.00251 E-score |
| GGGTTATA | 0.2303 ± 0.000672 E-score |
| GAGTGCAC | 0.195 ± 0.00266 E-score |
| GGTGTTAA | 0.475 ± 0.00681 E-score |
| AGGCAGGA | 0.158 ± 0.0089 E-score |
| CACAACAA | 0.168 ± 0.00449 E-score |
| TGATAACA | 0.153 ± 0.0108 E-score |
| ATACTCCG | 0.195 ± 0.0283 E-score |
| GGGATCGA | 0.257 ± 0.0548 E-score |

| Sequence | binding signal |
| --- | --- |
| GTGTGAAA | 0.356 ± 0.00667 E-score |
| AGGGAGTA | 0.178 ± 0.0384 E-score |
| CACCCGCG | 0.301 ± 0.00786 E-score |
| TGTCAGAA | 0.183 ± 0.0293 E-score |
| ACGAGCAC | 0.226 E-score |
| CCTCACAC | 0.279 ± 0.0153 E-score |
| CGTGTTAA | 0.391 ± 0.0262 E-score |
| AGGATACT | 0.167 ± 0.0416 E-score |
| ACACCCGT | 0.4709 ± 0.00247 E-score |
| ATGGTGTA | 0.4792 ± 0.00274 E-score |
| ACGACACG | 0.426 ± 0.0132 E-score |
| ACCAGAGT | 0.16 ± 0.0333 E-score |
| CGATACAC | 0.402 ± 0.0188 E-score |
| GGCGTTAC | 0.154 ± 0.00446 E-score |
| ATAGCGTG | 0.159 ± 0.0173 E-score |
| CACGCACG | 0.304 E-score |
| GGGTTAAA | 0.214 ± 0.0192 E-score |
| CCAACACC | 0.47 ± 0.00509 E-score |
| GCGAGTAC | 0.175 ± 0.00781 E-score |
| CACGTTAC | 0.179 ± 0.0457 E-score |
| AACTACCC | 0.151 ± 0.011 E-score |
| CCCCCGGA | 0.263 ± 0.00617 E-score |
| AATACACG | 0.379 ± 0.0262 E-score |
| CGACACGC | 0.424 ± 0.0203 E-score |
| GTATGATA | 0.18 ± 0.0375 E-score |

| Sequence | binding signal |
| --- | --- |
| GTATCCAC | 0.287 ± 0.00341 E-score |
| CCACCCCC | 0.209 ± 0.0542 E-score |
| ACATAGTG | 0.19 ± 0.00926 E-score |
| AACACCAC | 0.4833 ± 0.00244 E-score |
| AGTGTGTG | 0.197 ± 0.0254 E-score |
| ACCCCTTA | 0.228 ± 0.014 E-score |
| CCGAGTGA | 0.156 ± 0.00131 E-score |
| CGACACCC | 0.488 ± 0.01 E-score |
| ACCTCACG | 0.153 ± 0.0322 E-score |
| CCATGACA | 0.222 ± 0.0113 E-score |
| AGGACCCC | 0.205 ± 0.0283 E-score |
| ACTAGGTG | 0.218 ± 0.00902 E-score |
| CGTGTGTA | 0.296 ± 0.0261 E-score |
| ACCAGTAC | 0.151 ± 0.0205 E-score |
| ACGGAGTC | 0.181 ± 0.0091 E-score |
| GGGTCGAA | 0.182 ± 0.0133 E-score |
| ACTGTACA | 0.223 ± 0.00571 E-score |
| GTTGTACA | 0.223 ± 0.0201 E-score |
| ACCCTTCA | 0.166 ± 0.0264 E-score |
| ACCCCCTC | 0.324 ± 0.00733 E-score |
| GAGTTAAC | 0.171 ± 0.00701 E-score |
| GGCGGATA | 0.22 ± 0.0151 E-score |
| ATATAGTG | 0.265 ± 0.00494 E-score |
| AGATACAC | 0.424 ± 0.0151 E-score |
| CGTAACAC | 0.4096 ± 0.00185 E-score |

| Sequence | binding signal |
| --- | --- |
| AAAAGTGT | 0.274 ± 0.0858 E-score |
| ACGTGTTG | 0.346 ± 0.00562 E-score |
| GTGTTAGA | 0.41 ± 0.0163 E-score |
| CTAACACA | 0.209 ± 0.00581 E-score |
| AGCACCCA | 0.159 ± 0.0296 E-score |
| ACCCCGCG | 0.254 ± 0.0276 E-score |
| GCGTGTAA | 0.441 ± 0.0209 E-score |
| GGTACACC | 0.4848 ± 0.00354 E-score |
| GTATCAAA | 0.159 ± 0.0425 E-score |
| AACCCACA | 0.157 ± 0.00573 E-score |
| CCACCTCC | 0.159 ± 0.00267 E-score |
| CGGGGTTC | 0.201 ± 0.0287 E-score |
| AGTACACC | 0.4815 ± 0.00102 E-score |
| CATGACAC | 0.4733 ± 0.00427 E-score |
| ACCCTTCC | 0.161 ± 0.0416 E-score |
| CACGAACG | 0.207 ± 0.0299 E-score |
| AGTACACT | 0.406 ± 0.0266 E-score |
| GTATCTGA | 0.236 ± 0.00609 E-score |
| CACGACGG | 0.182 ± 0.0214 E-score |
| ATCCGATC | 0.213 ± 0.0309 E-score |
| CGTGTAGA | 0.379 ± 0.0134 E-score |
| CACTGGGC | 0.154 ± 0.00412 E-score |
| CGCACCAC | 0.206 ± 0.0107 E-score |
| GGATCATA | 0.184 ± 0.0113 E-score |
| CGGGTACG | 0.182 ± 0.00752 E-score |

| Sequence | binding signal |
| --- | --- |
| ATTACACA | 0.291 ± 0.00197 E-score |
| ACACTCGA | 0.358 ± 0.0137 E-score |
| GACTACAC | 0.428 ± 0.0046 E-score |
| ACCCCCCG | 0.329 ± 0.0392 E-score |
| CATACTCC | 0.21183 ± 0.000205 E-score |
| GGGAGTCA | 0.221 ± 0.0066 E-score |
| ATGTGGTG | 0.271 ± 0.0248 E-score |
| ACACCTCT | 0.467 ± 0.0079 E-score |
| ATGGATAC | 0.278 ± 0.0318 E-score |
| CGATGTAC | 0.254 ± 0.0159 E-score |
| ACAAGGTC | 0.218 ± 0.0287 E-score |
| CGGGTAAA | 0.194 ± 0.0165 E-score |
| ATCGCGGG | 0.167 ± 0.0319 E-score |
| CCCCATAG | 0.209 ± 0.0311 E-score |
| CACGGCCG | 0.188 ± 0.00306 E-score |
| GTGCACAC | 0.271 ± 0.021 E-score |
| ATAGTACA | 0.312 ± 0.0122 E-score |
| GATCCCGA | 0.203 ± 0.0172 E-score |
| ACTCCCCG | 0.191 ± 0.00694 E-score |
| CACTCCCG | 0.1824 ± 0.000608 E-score |
| ACCCGCGG | 0.171 ± 0.0326 E-score |
| ACTAACAC | 0.427 ± 0.0173 E-score |
